Screening results from PubChem.
TrxR1 substrate: qHTS Assay for Substrates of Mammalian Selenoprotein Thioredoxin Reductase 1 (TrxR1): qHTS; Thioredoxin reductase 1, cytoplasmic (Rattus norvegicus), O89049; purified TrxR1 substrate turnover, NADPH consumption readout; Potency, µM (series often up to 114 µM), for inactives: at the highest dose activity change, negative = substrate turnover; hit rate 0.01% among 390,000; AID 588456, 2011; also: % is scaled to controls: 0 for no effect and ±100 for the full control effect; nearly all actives have a fitted effect of over 50% in size
Target sequence (O89049 whole entry, looked up): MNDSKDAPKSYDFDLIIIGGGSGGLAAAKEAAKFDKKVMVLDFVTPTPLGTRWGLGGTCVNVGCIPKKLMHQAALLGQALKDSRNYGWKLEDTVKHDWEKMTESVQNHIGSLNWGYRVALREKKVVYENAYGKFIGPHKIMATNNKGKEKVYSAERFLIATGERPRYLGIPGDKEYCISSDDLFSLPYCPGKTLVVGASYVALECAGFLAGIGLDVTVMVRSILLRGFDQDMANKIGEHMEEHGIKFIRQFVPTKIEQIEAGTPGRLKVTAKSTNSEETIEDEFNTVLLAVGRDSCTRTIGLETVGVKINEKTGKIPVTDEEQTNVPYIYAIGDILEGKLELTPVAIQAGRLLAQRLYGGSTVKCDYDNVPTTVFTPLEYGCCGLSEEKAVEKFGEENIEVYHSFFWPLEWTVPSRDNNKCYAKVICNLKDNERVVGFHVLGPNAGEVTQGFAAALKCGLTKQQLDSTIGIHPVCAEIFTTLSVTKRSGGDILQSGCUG
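Rat TrxR1, dispensed at 90 nM, was prereduced with 400 uM NADPH (final) for 5 min at ~22 deg C, then incubated with compound 15 min before 400 uM selenite. A first-read NADPH fluorescence drop versus no-compound background flagged substrates.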
GLP1R ag: qHTS of GLP-1 Receptor Agonists. hit rate 0.007% among 380,000. Potency, µM (top dose mostly 45.6 µM), for the others: at the highest dose activation, hits mostly activators. AID 624172, 2012. HEK293 GLP-1R CRE-luciferase, luminescence, 4-6 h; cells express a hypersensitive GLP-1R form. Glucagon-like peptide 1 receptor (Homo sapiens), P43220; also: % of control where 0% means no effect
IDH1 R132H inh: qHTS for Inhibitors of mutant isocitrate dehydrogenase 1 (IDH1): qHTS. Isocitrate dehydrogenase [NADP] cytoplasmic (Homo sapiens), O75874. IDH1-R132H enzyme, NADPH consumption, diaphorase/resazurin fluorescence. Potency, µM (doses to about 76.6 µM), for inactives: at the highest dose activity change, negative = inhibition, usual class: inhibitors. hit rate 0.093% among 390,000. AID 602179, 2012; also: % is scaled to controls: 0 for no effect and ±100 for the full control effect; nearly all actives have a fitted effect of over 65% in size
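IDH1-R132H (0.5 ug/mL dispensed) in pH 7.5 Tris buffer was preincubated 30 min with compound, then given a substrate mix of 0.016 mM NADPH and 2 mM alpha-KG for 80 min at room temperature; remaining NADPH was read by diaphorase/resazurin fluorescence.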
rTrxR1 inhibitor: qHTS Assay for Inhibitors of Mammalian Selenoprotein Thioredoxin Reductase 1 (TrxR1): qHTS. Thioredoxin reductase 1, cytoplasmic (Rattus norvegicus), O89049. recombinant rTrxR1, NADPH fluorescence consumption, selenite substrate. Potency, µM (top dose mostly 114 µM), without a hit: top-dose activity change, negative = inhibition, actives largely listed as inhibitors. hit rate 1% among 390,000. AID 588453, 2011; also: % is scaled to controls: 0 for no effect and ±100 for the full control effect; nearly all actives have a fitted effect of over 65% in size
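Rat TrxR1 (90 nM in the dispensed reagent) was pre-reduced with 400 uM NADPH for 5 min at room temperature, then incubated with compound for 15 min. After 400 uM selenite was added, NADPH fluorescence (Ex 340/Em 450 nm) was followed for 8 min.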
GLP1R cytotox: qHTS of GLP-1 Receptor Inverse Agonists: Cytotox Screen; HEK293 cAMP-luciferase reporter cells, luminescence, 24 h; Potency, µM (highest dose often 38.3 µM), without a hit: at the highest dose activity change, negative = inhibition, most hits filed as inhibitors; hit rate 0.13% among 410,000; AID 624418, 2012;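 also: loss of luciferase light is scored as toxicity; % is scaled to controls: 0 for no effect and ±100 for the full control effect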
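1536-well qHTS counterscreen of the MLSMR; 200 cells/uL, 12 h pre-incubation, 23 nL cpd, 24 h at 37 deg C 5% CO2, luciferase detection reagent, 12 min RT, luminescence. Inhibition = undesired.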
GLP-1R inv ag: qHTS of GLP-1 Receptor Inverse Agonists (Inhibition Mode) | HEK293 GLP-1R CRE-luciferase, luminescence, 24 h; GLP-1R form is constitutively active | Potency, µM (doses to about 38.3 µM), without a hit: top-dose activity change, negative = inhibition, usual class: inhibitors | hit rate 1.6% among 410,000 | Glucagon-like peptide 1 receptor (Homo sapiens), P43220; also: % is scaled to controls: 0 for no effect and ±100 for the full control effect; nearly all actives have a fitted effect of over 55% in size
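HEK293 cells stably co-expressing constitutively active GLP-1R and a cAMP-responsive luciferase reporter were seeded in DMEM with 10% Nu serum, given compounds after 12 h, and incubated 24 h at 37 deg C. Luminescence was then read.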
* hit, by the source's call; ? = inconclusive; . = no result shown; ! = not confirmed by another sample; [ ] = remark or other dose. Hits are enriched below; roughly 2.7% of the tested compounds scored in any of these assays. Calls follow the shape of the dose curve; as a rule, active = well fitted curve in the direction sought with a large enough effect; inconclusive = small, poorly fitted or top-dose-only effect, or another doubt; inactive = no such curve, though single readings can be large; an effect the other way counts as inactive or inconclusive. Potency is read from the fitted curve at half-maximal effect.

SMILES	TrxR1 substrate	GLP1R ag	IDH1 R132H inh	rTrxR1 inhibitor	GLP1R cytotox	GLP-1R inv ag
O=C(NCc1ccc(Cl)cc1)c1ccc(NC(=O)N2CC3CCCN3c3ccccc32)cc1 (configuration not stated)	6%	.	-9%	3%	-1%	?
COc1ccc(CC(=O)N2CCC(Nc3nc4ccccc4n3Cc3ccc(F)cc3)CC2)cc1	-3%	-8%	0%	14%	-17%	8.9µM*
O=[N+]([O-])c1ccc(CN2CCOCCOCCN(Cc3ccc([N+](=O)[O-])cc3)CCOCC2)cc1	7%[57.1 µM]	11%	7%	12%[57.1 µM]	5%	10µM*
COc1ccc2cc3cc(C(=O)NCCCN4CCC(C)CC4)oc3nc2c1	700%	1%	6%	50µM*	-11%	-10%
O=C(NC1CCCCC1)c1cc(C2CC2)nn1-c1ccccc1	-1%	6%	-5%	31%	0%	5.6µM*
CCOC(=O)c1cccc(NC(=O)CCS(=O)(=O)c2cccs2)c1	-4%	1%	1%	22µM*	1%	4%
CC(=NNC(=S)Nc1ccc(C)cc1)c1ccccn1	-11%	?	0%	?	-40%	-27%
CCN(CC)CCN(Cc1cc2cc(C)ccc2[nH]c1=O)C(=O)Nc1ccccc1OC	-1%	-9%	10%	-10%	?	13µM*
COc1ccc(C(=O)/C=C/c2ccccc2)c(OC)c1	5%[57.1 µM]	1%	2%	14%[57.1 µM]	-16%	10µM*
NS(=O)(=O)c1cccc(NC(=S)NC(=O)C23CC4CC(CC(C4)C2)C3)c1	-10%	10%	6%	40µM*	-16%	1.3µM*
CC1=C(c2ccc(C)c(C)c2)S(=O)(=O)N=C1N1CCC(C(=O)NCCc2ccc(Cl)cc2)CC1	1%	.	-6%	4%	-16%	?
O=C(Cn1cc(COc2c(F)c(F)cc(F)c2F)nn1)c1ccc(O)cc1	0%	-1%	10%	50µM*	4%	5%
C[C@@H]1[C@H](c2ccccc2)OCCS(=O)(=O)N1Cc1ccccc1Br	1%	.	.	28%	.	.
COc1ccc(Br)cc1C1C2C=CCCC2(C)C(=O)N1Cc1ccccc1 (configuration not stated)	-6%	.	.	-24%	.	.
COCCNC(=O)CN(c1cc(C(F)(F)F)ccc1Cl)S(C)(=O)=O	-4%	-5%	2%	3%	4%	2%
Cc1ccc(S(=O)(=O)N2C[C@H]3n4c(=O)ccc(=O)n4C[C@H](OC(=O)NCc4ccccc4)[C@@]3(O)C2)cc1	.	-5%	-4%	.	-11%	?
O=C(NCc1ccccn1)Nc1cc(Cl)ccc1Cl	1%	6%	-9%	15%	1%	-28%
O=C(C[C@H]1C(=O)N(c2ccc(Br)cc2)C[C@@H]1Cc1ccccc1)Nc1ccccc1	.	-5%	17%	.	-14%	?
O=C1S/C(=C\C=C\c2ccco2)C(=O)N1c1ccc(O)cc1	-4%	-4%	3%	?	-21%	14%
O=C1CC(Sc2nnnn2C2CCCCC2)C(=O)N1c1ccccc1 (configuration not stated)	13%	-3%	7%	?	15%	16%
CN(C)CCC(=O)C(Cc1ccccc1)c1ccccc1 (configuration not stated)	0%	-3%	-3%	0.25µM*	?	-16%
NC(=O)CSc1nc2cc3c(cc2c(=O)n1CCCCCC(=O)NCc1ccc2c(c1)OCO2)OCO3	3%[57.1 µM]	.	3%	19%[57.1 µM]	4%	0%
O=C(NC1(Cc2ccccc2)CCN(CCCc2ccccc2)C1=O)c1ccccc1 (configuration not stated)	-3%	7%	-2%[38.3 µM]	1%	-16%	11µM*
COC(=O)c1ccc(NC(=S)NC2CC(C)(C)NC(C)(C)C2)cc1	3%	-5%	-1%	-24%	0%	8.9µM*
O=C(NC1CCCC1)C(c1ccc(F)cc1)N(Cc1ccc(F)cc1)C(=O)CCl (configuration not stated)	-1%	0%	-2%	40µM*	-3%[1.53 µM]	-8%
SMILES	TrxR1 substrate	GLP1R ag	IDH1 R132H inh	rTrxR1 inhibitor	GLP1R cytotox	GLP-1R inv ag
Cc1ccc(C2=CC(c3ccccc3)n3ncnc3N2)cc1 (configuration not stated)	57%	1%	-3%	-12%	462%	1%
O=C(OCC(=O)N1N=C(c2ccc(Cl)cc2)CC1c1ccco1)c1cccnc1 (configuration not stated)	0%	-3%	2%	7.1µM*	2%	40%
O=S(=O)(/N=C(\Sc1ccccc1)c1ccccc1)c1ccc(Cl)cc1	4%	7%	1%	?	0%	8%
Cc1cccc(-c2nc(SCC(=O)NCc3ccco3)c3c(=O)n(C)c(=O)n(C)c3n2)c1	-1%[57.1 µM]	.	16%	12%[57.1 µM]	-14%	1%
N#CC1=C(N)NC(SCc2ccc(Br)cc2)=C(C#N)C12CCCCC2	2%	1%	-1%	31%	-14%	10µM*
CC1=NN(Cc2ccccc2)C(=O)C1C(c1ccc(Cl)cc1)C(C#N)C#N (configuration not stated)	-9%	-6%	-1%	25µM*	-28%	-29%
O=C(NCc1ccccc1Cl)c1ccc(CSc2nc3ccncc3[nH]2)cc1	-4%	8%	4%	0%	-4%	10µM*
CC(C)CC1NC(=S)N(Cc2ccccc2)C1=O (configuration not stated)	3%	-2%	-18%	20%	-22%	2.8µM*
Cc1ccc(C)c(NC(=O)Cn2cc(S(=O)(=O)c3ccc(F)cc3)c(=O)c3cc(F)ccc32)c1	1%	-1%	1%	3%	1%	4%
CC1=C/C(=N\NC(=S)Nc2cccnc2)CC(C)(C)C1	-1%[0.457 µM]	9%	-1%	6%[57.1 µM]	1µM*	4µM*
COc1ccccc1C(=O)NNC(=O)c1cccc(O)c1	1%	-3%	-1%	7%	0%	?
CCCc1cc(C(=O)N2CCCC(Cc3cccc(Cl)c3)(C(=O)OCC)C2)n(C)n1 (configuration not stated)	3%[57.1 µM]	6%	3%	24%[57.1 µM]	-10%	11µM*
O=C(CS(=O)(=O)c1ccccc1)c1cc2ccccc2oc1=O	-8%	0%	15%	16µM*	-13%	-1%
CCCc1c(C)c2ccc(O)c(CN3CCN(c4ccc(F)cc4)CC3)c2oc1=O	74%	.	6%	?	-2%	4%
